# Source: PubChem
# Rows were chosen to be rich in hits. Some 2.9% of all compounds tested hit in one or more screens of this group.
# Fam108B counter: mouse Fam108B serine hydrolase inhibitors, primary screen, counter-screen for RBBP9 inhibitor project, biochemical, fluorescence polarization; 300,000 compounds, 0.33% hits; inhibition, % at 9.51 µM; recombinant Fam108B, FP-Rh probe fluorescence polarization;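 active = inhibition above the screen mean inhibition plus 3 SD, computed separately per campaign, cut at about 18% in these data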;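 note: inhibitors lower polarization as less probe binds the enzyme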
# PAFAH2 FP inh: PAFAH2 enzyme inhibitors, primary screen, biochemical, fluorescence polarization, human. Platelet-activating factor acetylhydrolase 2, cytoplasmic (Homo sapiens), Q99487. recombinant PAFAH2, FP-rhodamine activity probe. inhibition, % at 3.39 µM. 340,000 compounds, 0.99% hits. AID 492956, 2010;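 active = inhibition above the mean over all tested compounds plus 3 SD, cut at about 30% in these data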;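 note: inhibitors block probe labeling of enzyme so polarization drops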
# PME-1 primary: PME-1 inhibitors via competitive probe labeling, primary screen, biochemical, fluorescence polarization, FP-Rh probe, HTS; Protein phosphatase methylesterase 1 (Homo sapiens), Q9Y570; recombinant PME-1; AID 2130, 2009; 320,000 compounds, 0.53% hits; inhibition, % at 5.9 µM;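 active = inhibition above the campaign mean of all compounds plus 3 SD, cut at about 26% in these data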;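 note: competitive labeling of PME-1 active site by serine hydrolase directed probe; inhibitors block probe labeling so polarization falls and inhibition rises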
# Target sequence (Q9Y570 whole entry, looked up): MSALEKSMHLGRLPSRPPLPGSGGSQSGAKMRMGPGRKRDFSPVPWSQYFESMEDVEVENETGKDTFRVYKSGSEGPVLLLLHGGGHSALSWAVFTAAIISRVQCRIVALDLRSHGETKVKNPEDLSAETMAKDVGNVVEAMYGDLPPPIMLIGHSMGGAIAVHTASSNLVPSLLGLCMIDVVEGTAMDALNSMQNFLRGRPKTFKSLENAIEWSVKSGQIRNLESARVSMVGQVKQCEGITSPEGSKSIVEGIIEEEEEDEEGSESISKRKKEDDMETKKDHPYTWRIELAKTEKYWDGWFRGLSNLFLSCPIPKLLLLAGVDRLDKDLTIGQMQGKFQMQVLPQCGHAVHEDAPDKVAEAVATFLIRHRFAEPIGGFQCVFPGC
# PAFAH1B2 inh: PAFAH1B2 enzyme inhibitors, primary screen, biochemical, fluorescence polarization, human; inhibition, % at 3.39 µM; 340,000 compounds, 1.2% hits; AID 492953, 2010; recombinant PAFAH1B2, FP-rhodamine activity probe;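 active = inhibition above the mean of all tested compounds plus 3 SD, cut at about 24% in these data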
# pPAFAH inh: pPAFAH enzyme inhibitors, primary screen, biochemical, fluorescence polarization, human. inhibition, % at 3.39 µM. Platelet-activating factor acetylhydrolase (Homo sapiens), Q13093. 330,000 compounds, 1.5% hits. AID 463082, 2010. recombinant pPAFAH, FP-rhodamine probe fluorescence polarization;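 active = inhibition above the mean inhibition across the screen plus 3 SD, cut at about 25% in these data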;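 note: inhibitors block binding of the rhodamine activity-based probe so polarization drops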
# PAFAH1B3 FP inh: PAFAH1B3 enzyme inhibitors, primary screen, biochemical, fluorescence polarization, human. Platelet-activating factor acetylhydrolase IB subunit alpha1 (Homo sapiens), Q15102. recombinant PAFAH1B3, FP-rhodamine probe. inhibition, % at 3.39 µM. 340,000 compounds, 0.28% hits. AID 492972, 2010;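 active = inhibition above the screen-wide average of all tested compounds plus 3 SD, cut at about 25% in these data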
# Target sequence (Q15102 whole entry, looked up): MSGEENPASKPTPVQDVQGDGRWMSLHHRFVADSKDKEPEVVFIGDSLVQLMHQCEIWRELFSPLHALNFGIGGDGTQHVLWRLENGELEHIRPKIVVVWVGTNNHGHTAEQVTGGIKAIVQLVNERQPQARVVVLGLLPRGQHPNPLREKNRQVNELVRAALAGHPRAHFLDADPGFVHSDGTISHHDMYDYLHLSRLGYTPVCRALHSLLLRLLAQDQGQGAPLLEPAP
# Hits are given with their value; – = inactive; · = not tested or not shown.
SMILES,Fam108B counter,PAFAH2 FP inh,PME-1 primary,PAFAH1B2 inh,pPAFAH inh,PAFAH1B3 FP inh
O=c1cc2oc3cc(O)c(O)cc3c(-c3ccccc3O)c-2cc1O,·,42,·,27,·,–
COc1ccccc1NC(=O)CSc1nnc2ccc(-c3ccccn3)nn12,–,–,–,–,–,–
O=C(COc1coc(CN2CCc3ccccc32)cc1=O)NCCc1ccccc1,–,–,–,28,–,–
Cc1cccc(Oc2cc(NC(=O)Cn3cnc([N+](=O)[O-])n3)cc([N+](=O)[O-])c2)c1,–,–,–,–,29,–
CC(=O)NC(=S)NNC(=O)C(c1ccccc1)c1ccccc1,–,–,–,–,–,–
O=C(Nc1ccc(O)c(-c2nc3ccccc3s2)c1)c1cc(=O)c2ccccc2o1,–,–,–,–,–,–
CCOC(=O)C1CCCN(C(=O)Cc2c(C(=O)O)[nH]c3ccccc23)C1 (stereo not drawn),–,–,–,34,–,–
O=C(CSc1ncccn1)Nc1cccc(S(=O)(=O)N2CCOCC2)c1,·,–,·,–,–,–
O=C1CN(C(=O)COC(=O)c2ccc([N+](=O)[O-])s2)c2ccccc2N1,·,32,·,–,–,46
O=C(OCC(=O)N1CCOCC1)c1ccc(Cl)c(S(=O)(=O)N2CCc3ccccc32)c1,·,–,·,–,–,–
COc1ccc(NC(=O)COC(=O)/C=C/c2ccccc2[N+](=O)[O-])cc1OC,–,–,–,–,30,–
COc1ccc(C(=O)OCc2cc(C)ccc2C)cc1S(=O)(=O)N1CCCC1,·,–,–,–,–,–
Cc1cc(NS(=O)(=O)c2ccccc2)cc(Cl)c1O,–,–,–,–,–,–
CCOC(=O)C1CCCN(C(=O)CC(c2ccccc2)c2ccccc2)C1 (stereo not drawn),–,–,–,–,–,–
COc1ccc(O)c(/C=N/Nc2nc(C)cc(-c3ccccc3)n2)c1,–,–,36,–,–,–
CN(C)c1ccc(C=Nc2ccc(N(C)C)cc2)cc1,–,–,–,–,–,–
Cc1ccc(/C=N/Nc2ccnc3cc(Cl)ccc23)c(C)c1,–,–,35,–,–,–
CC(C)Cc1ccc(C(C)NC(=O)Cc2ccc(S(=O)(=O)N3CCOCC3)s2)cc1 (stereo not drawn),–,–,–,–,30,–
C=CCOc1ccc(C=NNc2ccc(S(=O)(=O)Nc3ccccc3C(=O)O)cc2[N+](=O)[O-])cc1OC,·,–,·,–,37,–
O=C(OCCOCCN=C1NS(=O)(=O)c2ccccc21)c1ccccc1Br,–,–,34,–,–,–
CCOc1cc(/C=N/Nc2nc(-c3cccs3)c(NC(C)=O)s2)ccc1O,–,–,–,–,25,–
CN(C)c1ccc(C=NNC(=O)c2cccc3ccccc23)c(Cl)c1,·,–,·,–,·,–
Cc1cccc(Nc2nc(-c3c(C)nc4ccccn34)cs2)c1,–,–,–,–,30,–
COC(=O)[C@]1(C)N[C@H](c2ccc(-c3ccc(OC)cc3)cc2)[C@@H]2C(=O)N(C)C(=O)[C@@H]21,·,–,·,–,–,–
COc1cc(OC)c(OC)cc1CN1CCN(S(=O)(=O)c2ccc(F)cc2)CC1,–,–,–,–,–,–
SMILES,Fam108B counter,PAFAH2 FP inh,PME-1 primary,PAFAH1B2 inh,pPAFAH inh,PAFAH1B3 FP inh
O=C(Nc1nnc(SCc2c(Cl)cccc2Cl)s1)C1CC(=O)N(c2ccc3c(c2)OCCO3)C1 (stereo not drawn),–,–,–,–,32,–
CCOC(=O)c1cn(CC)c2cc3c(cc2c1=O)OCO3,–,–,–,–,–,–
NC(=O)N/N=C/c1ccc(N2CCOCC2)s1,–,–,–,–,–,–
COc1ccc(C(=O)NCc2ccccc2)cc1S(=O)(=O)N1CCCc2ccccc21,–,–,–,–,–,–
COc1ccc(NS(=O)(=O)c2ccc(NC(C)=O)cc2)nn1,–,·,–,·,–,·
O=c1c2cnn(-c3ccccc3)c2nc(-c2cccs2)n1-c1ccc(Cl)cc1,–,–,–,–,–,–
O=C(/C=C/c1ccco1)NC1CCCC1,–,–,–,–,–,–
O=C(COC(=O)/C=C/c1cccc(Cl)c1)Nc1cccc(S(=O)(=O)NC2=NCCC2)c1,·,–,–,–,–,–
Cc1c(C(=O)OCC(=O)NCC2CCCO2)oc2ccccc12 (stereo not drawn),·,–,·,–,–,–
C[C@H](NC(=O)[C@@H]1Cc2ccccc2CN1)C(=O)NC1CCCCC1,–,–,–,–,–,–
CCN(CC)S(=O)(=O)c1cccc(C(=O)OCC(=O)NC(C)c2ccccc2)c1 (stereo not drawn),–,45,–,–,27,–
O=C(COc1coc(CN2CCc3ccccc3C2)cc1=O)Nc1cccc(F)c1,–,–,–,–,30,–
O=C(OCc1nnc(-c2ccc(Cl)cc2)o1)c1ccncc1,–,–,–,–,–,–
Cc1ccc(NC(=O)C(C)SCc2nc3sc4c(c3c(=O)[nH]2)CCCC4)nc1 (stereo not drawn),–,–,–,29,–,–
CC(C)(C)[C@@H]1COC(=O)[C@H](Cc2ccc(F)cc2)C/C=C\C[C@@H](CC(=O)NCCO)C(=O)N1,·,–,·,31.9,–,–
O=C(O)CCCNc1cc(N2CCC3(CC2)OCCO3)c2noc3c2c1C(=O)c1ccccc1-3,35,·,–,·,76,·
O=C(c1cc2c(s1)CCCCC2)N1CCN(c2ncccn2)CC1,–,–,–,–,–,–
O=C(c1ccc([N+](=O)[O-])cc1)N1CCc2ccccc2C1,–,–,–,–,–,–
COc1ccc(-c2cc(-c3ccc(Cl)cc3)n[nH]2)c(O)c1,–,–,42,–,–,–
CC(C)=CCC/C(C)=C/CNC(=O)C[C@H]1C[C@H](C(=O)N(C(C)C)C(C)C)[C@@]2(C)c3[nH]c4cc(-c5ccco5)ccc4c3CCN2C1=O,·,–,·,–,27,–
C=C(C)COc1ccc(-c2ncncc2-c2ccc(Cl)cc2)c(O)c1,–,–,–,–,–,–
CN(C)c1ccc(C2Nc3cccc4cccc(c34)N2)cc1,–,–,–,–,–,–
N#Cc1ccc(COC(=O)c2ccc3c(c2)OCO3)cc1,–,–,–,–,–,–
Cc1ccc(-n2c(C)cc(-c3csc(N)n3)c2C)cc1,–,–,–,–,25,–
CC(NCc1ccc(OCc2ccc(Cl)cc2)cc1)C(O)c1ccccc1 (stereo not drawn),–,–,–,63.6,–,–
Cc1cc(Oc2ncccc2[N+](=O)[O-])c2cc(Cl)ccc2n1,–,–,–,–,26,–
